Drawing on paper PMC7819943, “Rice protein-binding microarrays: a tool to detect cis-acting elements near promoter regions in rice”, this text covers binding signal for 44 sequences.

Whole data set: some 39,000 sequences, median “fluorescence intensity (a.u.)” near 4,300, cut for the highest 2% near 39,000. The sample holds the highest values, similar sequences and a random draw of the others, so the mix is not that of the screen.

For this experiment, the target named is T1, OsSMF1 (Oryza sativa, UniProt Q6ZLB0 1-436).
T1 sequence: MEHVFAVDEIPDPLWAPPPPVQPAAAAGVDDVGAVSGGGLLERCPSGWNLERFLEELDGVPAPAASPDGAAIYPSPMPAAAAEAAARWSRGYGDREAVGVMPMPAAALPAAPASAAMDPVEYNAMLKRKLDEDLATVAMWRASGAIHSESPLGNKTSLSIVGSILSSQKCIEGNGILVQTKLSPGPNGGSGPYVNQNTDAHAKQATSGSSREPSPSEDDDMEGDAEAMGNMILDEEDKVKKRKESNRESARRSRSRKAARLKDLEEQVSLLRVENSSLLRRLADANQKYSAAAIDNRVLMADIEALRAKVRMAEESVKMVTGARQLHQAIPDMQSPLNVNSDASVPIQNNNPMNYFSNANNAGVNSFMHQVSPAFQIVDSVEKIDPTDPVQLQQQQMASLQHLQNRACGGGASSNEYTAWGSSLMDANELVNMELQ
In words: protein-binding microarray (RPBM); PBS, 2% BSA, 51.3 ng/ul salmon testes DNA, 50 uM zinc acetate, 200 nM TF, 25 C, 1 h; high values mean tight binding. The conditions noted are these: protein: recombinant; tags: N-terminal polyhistidine and DsRed monomer fusion (pET32a); chain copies: 2; label: CyDye5-dUTP incorporated in the synthesized complementary strand; 3' TTTTT single-stranded linker to array surface; dsDNA, one strand shown. In a few lines: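 The binding signal for each feature is its fluorescence intensity in arbitrary units. An Axon 4000B scanner was used to read a custom Agilent array that had been made double-stranded with Cy5-dUTP primer extension, blocked with 2% BSA, incubated at 25 °C for 1 h with 200 nM protein in PBS, 2% BSA, salmon testes DNA and 50 µM zinc acetate, and washed. The protein was an N-terminal polyhistidine–DsRed transcription factor fusion from E. coli BL21-CodonPlus, purified on Ni–NTA.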
As to “GCTAGCACTCGCCTCCCTCTGCGCCCACGCCACGCTGTGGCGGAGTCACCTAGTGCAG”, the binding signal was 4110 fluorescence intensity (a.u.). The same measure for “AGCTCGTGACGTTAATCTCCGTATAACCAAGCCATGTTGTCGGAGTCACCTAGTGCAG”: 6620 fluorescence intensity (a.u.). The same measure for “GAGTTTAATTAATTAATTTCTTAAAATTGATGTCATCACACGGAGTCACCTAGTGCAG”: 3140 fluorescence intensity (a.u.). The same measure for “AGCAAAGCTGCCAGAGCACGGCACAGCACACAGGTGACGGCGGAGTCACCTAGTGCAG”: 3450 fluorescence intensity (a.u.).

As to “CAACTGGCCATGTATGCACATGCACCCCAGAGACAACCTACGGAGTCACCTAGTGCAG”, the binding signal was 3420 fluorescence intensity (a.u.).

Turning to “CTTCTTTCCCGCACGCGCGGCTCGCGCATGCATGCACGATCGGAGTCACCTAGTGCAG”, the binding signal was 15000 fluorescence intensity (a.u.). Consider “TGCGAGGTGGTGGTGATTGCTTCGTCGGCTGTTGATTTCTCGGAGTCACCTAGTGCAG”, for which the binding signal is 3300 fluorescence intensity (a.u.). As to “GAACGGTCAAATAGCCGTTAGTGCCACGTGGCGCCTTCCCCGGAGTCACCTAGTGCAG”, the binding signal was 25100 fluorescence intensity (a.u.).

In the case of “GAGTTTGATAGCTTAGCAGAAATAGTTTTGCTGACGTGGCCGGAGTCACCTAGTGCAG”, the binding signal was 40700 fluorescence intensity (a.u.). As for “AAATTCCACGTGCCACATATTTCGTTCATTTGAGTTTATTCGGAGTCACCTAGTGCAG”, the binding signal was 8820 fluorescence intensity (a.u.). In the case of “TTACCCTTAGTCATTTGACCCTATTACATGTGGGACCCACCGGAGTCACCTAGTGCAG”, the binding signal is 3900 fluorescence intensity (a.u.). To “TACGGAACCTGTAATTTGTTTTGTTATTAGTCTACATTTACGGAGTCACCTAGTGCAG” belongs 45800 fluorescence intensity (a.u.). To “GACCATAAGTGTCCACGTATGCAAAACTCGACCTCCGTTTCGGAGTCACCTAGTGCAG” belongs 13800 fluorescence intensity (a.u.); to “CAACCTTTATCTGAAGTGGCAGGCACGTGGATTAGCAATACGGAGTCACCTAGTGCAG”, 5790 fluorescence intensity (a.u.).

On to “ATCCCCGGTCATCTCGCCTCGTCTCGTCCCGTCCCTGCGCCGGAGTCACCTAGTGCAG”, for which the binding signal is 3460 fluorescence intensity (a.u.).

Regarding “CTCGAGAGTTATTTATTATTTATATTTCCAAAGGTTTGACCGGAGTCACCTAGTGCAG”, the binding signal was 25900 fluorescence intensity (a.u.). “GGTGGGGACCACCAGGACGGACGTGTAGGGCCTCCTGAAGCGGAGTCACCTAGTGCAG”: the binding signal was 4270 fluorescence intensity (a.u.). To “ACATGATTTGTGCTCCATGACCTCTTTCTTCTATTATCTACGGAGTCACCTAGTGCAG” belongs 7980 fluorescence intensity (a.u.); to “CTCATAGTCATAGTTACTGATTTGTTTGCTCATAGTCATACGGAGTCACCTAGTGCAG”, 22700 fluorescence intensity (a.u.). On to “ATTTAATAGTCCGGGAGGCATGCTTACGGACAAGGACGAACGGAGTCACCTAGTGCAG”, for which the binding signal was 47100 fluorescence intensity (a.u.).

In the case of “TGAACAATGTTACAAATCACTTTATCGGATGAAGAAATGACGGAGTCACCTAGTGCAG”, the binding signal was 46400 fluorescence intensity (a.u.).

Take “TTACATACTGTATCATACTGACGTCAACGTATAATATTCCCGGAGTCACCTAGTGCAG”: the binding signal is 8340 fluorescence intensity (a.u.). Regarding “CATGGTGATGATGGCGGCGGGCGTCCGTCAGCGCCCGCACCGGAGTCACCTAGTGCAG”, the binding signal is 5860 fluorescence intensity (a.u.). The same measure for “TGCAAATTTTCAAAATCGACTACCAGTAGATGTTTACTCCCGGAGTCACCTAGTGCAG”: 14000 fluorescence intensity (a.u.). To “AAGTAAATGTAGATAAGGCCGTGTAATAAAGGTTGCTAGTCGGAGTCACCTAGTGCAG” belongs 56800 fluorescence intensity (a.u.).

For “GCTCATAGAGCTACACACTGATGACAAGACATAAGGGAAGCGGAGTCACCTAGTGCAG”, the binding signal is 4350 fluorescence intensity (a.u.).

In the case of “CTCCCTTCCCTTCCCTTCCTCTCGCCGAACCAACGCGGAACGGAGTCACCTAGTGCAG”, the binding signal is 3360 fluorescence intensity (a.u.). Regarding “AACTTCTCAATGTGTGGCCCCGAGCTGTGGCTTCACAGCTCGGAGTCACCTAGTGCAG”, the binding signal was 63300 fluorescence intensity (a.u.). To “CGCGCGTGCGGTTCTTGTGTCCGAGGGTGGTGGTGTGTGGCGGAGTCACCTAGTGCAG” belongs 3360 fluorescence intensity (a.u.); to “ATGTTTCTGCGGCCCGTCATCCGTGTTTGAGTCGGTTATACGGAGTCACCTAGTGCAG”, 4220 fluorescence intensity (a.u.); to “CACGATCCATCATATCGCTTGAGCTAGCCACAACACACAACGGAGTCACCTAGTGCAG”, 22100 fluorescence intensity (a.u.). Regarding “CCGGGAAGGGAGAGGGAGAGAGGAGTCGGGGCGAGAAGTGCGGAGTCACCTAGTGCAG”, the binding signal was 3500 fluorescence intensity (a.u.). For “TATATGAAATTATTATTTGATTTCTTGATCATATAATGTACGGAGTCACCTAGTGCAG”, the binding signal is 3440 fluorescence intensity (a.u.). The same measure for “CAATTCCGACGAAATCCGGTCGGATTTCACGAAATTTCGACGGAGTCACCTAGTGCAG”: 20600 fluorescence intensity (a.u.). The same measure for “CGACGTCGGCGAGGGAGGGCTTCCTGGGCACGTCGGCGAGCGGAGTCACCTAGTGCAG”: 3150 fluorescence intensity (a.u.). To “ATAAAAGAGAAGAGCAGCAGGCCAGCTGCAGGACGGACTTCGGAGTCACCTAGTGCAG” belongs 3820 fluorescence intensity (a.u.). With “GAGAGCTCCCTTTTCGTACCACCTCGCCGCGTCGGCTGCTCGGAGTCACCTAGTGCAG”, the binding signal is 4870 fluorescence intensity (a.u.). To “ACATTACCAAATTTTAACAATGCCAAAATTTTGGTAAGGTCGGAGTCACCTAGTGCAG” belongs 3450 fluorescence intensity (a.u.); to “CCATTCATGCCCGTGATATCCTGGCTCCACGAGCTCTGCTCGGAGTCACCTAGTGCAG”, 59000 fluorescence intensity (a.u.).

As for “ATTTTATTGCCACATAAGCGCCACGTCAATGCCACGTGGGCGGAGTCACCTAGTGCAG”, the binding signal was 56000 fluorescence intensity (a.u.). Consider “CCATCTCGGCCCATGAGGATGCTGACGTCACCGCGTCGTCCGGAGTCACCTAGTGCAG”, for which the binding signal was 42700 fluorescence intensity (a.u.). The same measure for “CCAAAATTAGCTTCGGTCGGTACAAACACCAGAATTCAGCCGGAGTCACCTAGTGCAG”: 3220 fluorescence intensity (a.u.). To “CGTCCGCAGCACGCCACGGTAGCGCGACACCCGGCCTTCCCGGAGTCACCTAGTGCAG” belongs 4600 fluorescence intensity (a.u.). “CCGCCACCCGCTGCCCGGGGAGCTCCGCCTTCACCTCCGCCGGAGTCACCTAGTGCAG”: the binding signal is 7820 fluorescence intensity (a.u.).
